BAZ2B block – BAZ2B (human) inhibition; AlphaScreen BAZ2B-H3K14Ac peptide displacement; Potency, µM (series often up to 114 µM), actives largely listed as inhibitors; 360,000 tested, 4.4% active; AID 504333; further: nearly all actives have a fitted effect of over 60% in size
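AlphaScreen displacement: compounds (up to 110uM) incubated 30 min at room temperature with a preformed 50 nM BAZ2B/50 nM biotinylated H3K14Ac peptide complex in PBS pH 7.4 with Tween-20. Donor and acceptor beads at 10 ug/mL final added, 20 min light-protected before reading.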
JMJD2A Tudor – inhibitors of human JMJD2A Tudor domain; Potency, µM (highest dose often 114 µM), hits mostly inhibitors; AID 504339; O75164; AlphaScreen JMJD2A-Tudor / H3K4me3 peptide binding; 390,000 tested, 4.4% active; further: nearly all actives have a fitted effect of over 50% in size
G9a inh – blocks human histone lysine methyltransferase G9a. Potency, µM (doses to about 102 µM), hits mostly inhibitors. Q96KQ7. 350,000 tested, 8.8% active. G9a H3K9 monomethylation, AlphaScreen, 2 h; further: nearly all actives have a fitted effect of over 75% in size
Target sequence (Q96KQ7 913-1193 limits assumed): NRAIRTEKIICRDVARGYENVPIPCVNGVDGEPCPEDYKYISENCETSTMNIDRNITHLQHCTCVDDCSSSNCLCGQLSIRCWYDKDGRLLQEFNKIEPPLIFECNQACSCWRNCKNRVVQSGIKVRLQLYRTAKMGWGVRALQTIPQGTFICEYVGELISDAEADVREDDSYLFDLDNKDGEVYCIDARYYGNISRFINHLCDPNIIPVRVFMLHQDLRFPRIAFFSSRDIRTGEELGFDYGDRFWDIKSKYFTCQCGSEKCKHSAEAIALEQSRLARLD
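AlphaScreen detection with an anti-monomethyl H3K9 antibody quantified product after a 2 h room-temperature reaction containing 500 nM biotinylated H3K9 peptide, 20 µM SAM and 20 nM enzyme, which had been preincubated 15 min with compound.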
L3MBTL1 inh – blocks human L3MBTL1 | 230,000 tested, 0.66% active | AlphaScreen L3MBTL1–H3K9me1 peptide binding | Potency, µM (series often up to 57.1 µM), usual class: inhibitors; further: nearly all actives have a fitted effect of over 60% in size
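L3MBTL1 (50 nM) pre-complexed 30 min with biotinylated H3(1-15)K9me1 peptide (75 nM), then compounds added for 30 min at room temperature; AlphaScreen streptavidin donor/nickel chelate acceptor beads (10 ug/mL final) read after 30 min dark incubation.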
HP1b binding inh – blocks HP1-beta chromodomain binding to methylated histone tails; P83916; AlphaScreen HP1-beta / biotin-H3K9me3 peptide binding; Potency, µM (top dose mostly 114 µM), most hits filed as inhibitors; 390,000 tested, 0.56% active; AID 540317; further: nearly all actives have a fitted effect of over 70% in size
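HP1-beta protein (50 nM final) preincubated 30 min at room temperature with biotinylated H3(1-18)K9me3 peptide (50 nM) in PBS pH 7.4, 0.01% Tween-20, then compound added for 30 min. AlphaScreen streptavidin donor/nickel chelate acceptor beads (10 ug/mL final), 30 min dark, luminescence read.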
PI5P4Ka inh – blocks human PI5P4K alpha kinase activity | P48426 | PI5P4Kalpha enzyme, ADP-Glo luminescence, 60 min; active compounds read low | max response, % | 330,000 tested, 1.2% active; active means max response of -50% or lower; inconclusive means between -30% and -50%; inactive means -30% or higher; further: value at the top dose of about 77 µM
Target sequence (P48426 whole entry, looked up): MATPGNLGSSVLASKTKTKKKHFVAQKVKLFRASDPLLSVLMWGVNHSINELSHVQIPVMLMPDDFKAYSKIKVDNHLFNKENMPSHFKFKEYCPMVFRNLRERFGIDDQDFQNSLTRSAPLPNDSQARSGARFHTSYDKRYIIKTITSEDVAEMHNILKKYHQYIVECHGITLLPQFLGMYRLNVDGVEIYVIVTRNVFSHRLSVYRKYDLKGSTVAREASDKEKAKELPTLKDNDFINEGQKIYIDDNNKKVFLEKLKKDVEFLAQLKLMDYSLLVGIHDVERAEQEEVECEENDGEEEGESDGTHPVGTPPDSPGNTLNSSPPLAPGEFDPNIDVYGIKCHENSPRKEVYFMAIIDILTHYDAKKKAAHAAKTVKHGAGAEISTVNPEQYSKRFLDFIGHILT
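ADP-Glo luminescence end-point read after a 60 min room-temperature kinase reaction of PI5P4Kalpha plus substrate, initiated with ATP at 5 microM final. Buffer: 0.038 M HEPES pH 7.4, EGTA, 0.1% CHAPS, 5% DMSO.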
Hits are given with their value; 0 = inactive; ? = inconclusive; - = not tested or not shown; ! = not active in a repeat; [ ] = dose if it differs, or a comment. Only some compounds are listed: those with a hit (about 11% of all), similar ones and a draw of the others. Unless noted, the call rests on the fitted dose curve; in most records, active means well fitted inhibition curve with a large enough effect; inconclusive means small, poorly fitted or top-dose-only effect; inactive means no such curve, though single readings can be large or run the other way.

SMILES | BAZ2B block | JMJD2A Tudor | G9a inh | L3MBTL1 inh | HP1b binding inh | PI5P4Ka inh
CN1C(=O)C(=Cc2ccc(-c3cccc(Cl)c3)o2)C(=O)N(C)C1=O | ? | - | ? | 0 | - | -
C=CCNc1nnc(Sc2ncccc2[N+](=O)[O-])s1 | ? | 0 | 0 | - | 0 | 0
COc1cccc(CNC(=O)c2cccc(S(=O)(=O)N3CCN(C)CC3)c2)c1 | 0 | 0 | 40µM | - | 0 | 0
CN1C(=O)NC(=O)/C(=C/c2ccc(C(=O)O)cc2)C1=O | 0 | 0[11.4 µM] | 0 | - | 0 | ?
O=NN1CCCC1c1cccnc1 (stereo unspecified) | - | - | 0 | - | - | -
O=c1[nH]c(=O)n(Cc2ccc(F)cc2)c(O)c1/C=N/Nc1ccccc1 | 0 | 0 | 10µM | - | 0 | ?
CCN(CC)c1ccc(CNCCc2ccc(F)cc2)cc1 | 45µM | ? | 13µM | 0 | 0 | 0
CCN(CC)C(=O)Oc1ccc(Cl)c2ccccc12 | 0 | 0 | 0 | 0 | 0 | -
CC1=C(O)C(=O)C=C2C1=CC=C1C2(C)CCC2(C)C3CC(C)(C(=O)O)CCC3(C)CCC12C (stereo unspecified) | - | 20µM | - | - | ? | -72
CC(C)N1CC=C(c2c[nH]c3ccccc23)CC1 | 0 | 0 | ? | 0 | 0 | 0
Fc1ccc(CNCCc2ccc3c(c2)OCO3)cc1 | ? | 56µM | 50µM | 0 | 0 | 0
N#CC1(N2CCCCC2)CCCCC1 | - | - | 0[12.7 µM] | - | - | -
O=c1[nH]c(=O)n(CCC2=CCCCC2)c(O)c1/C=N/Nc1ccccc1 | 0 | 0 | 3.5µM | 0 | 0 | 0
CN(C)P(=NC(=S)c1cccn1C)(N(C)C)N(C)C | ? | 40µM | 10µM | - | 0 | -
Cc1ccccc1CN1CCc2nc(N3CCN(c4ccccn4)CC3)ncc2C1 | ? | 89µM | 0[12.7 µM] | - | 0 | -
COc1cc(/C=C2\C(=O)NC(=O)N(CCc3ccc(F)cc3)C2=O)ccc1O | 0 | 0 | 39.8µM | 0 | 0 | -77.8
O=C1NC(=S)NC(=O)C1c1ccccc1 | - | 50.1µM | - | - | ? | ?
O=C1C=CC(=O)c2c1ccc1c2ccc2ccccc21 | - | - | 5µM | - | - | -
COC(=O)c1ccc(N2C(=O)CC(N3CCC(n4c(=O)[nH]c5ccccc54)CC3)C2=O)cc1 (stereo unspecified) | 0 | 0 | ? | 0 | 0 | 0
Cc1ccc(C)c(NC(=O)c2cc[n+](C)cc2)c1 | 0 | 0 | 32µM | 0 | 0 | 0
COc1ccc(NC(=O)c2cccn(Cc3ccc(Cl)cc3)c2=O)c(OC)c1 | 0 | 0 | 0 | - | 0 | -
CC(=O)Nc1cc([As](=O)(O)O)ccc1O | 0 | 0 | 0 | 0 | 0 | 0
CCOc1ccc(/C=C2/C(=O)NC(=O)N(CCc3ccc(F)cc3)C2=O)cc1 | 0 | 0 | ? | 0 | 0 | -54.9
CCOC(=O)c1cn2nc(OP(=S)(OCC)OCC)cc2nc1C | 0 | 0 | 20µM | 0 | 0 | 0
O=C(NC(=S)N1CC1)c1ccccc1 | - | - | - | - | - | 0
SMILES | BAZ2B block | JMJD2A Tudor | G9a inh | L3MBTL1 inh | HP1b binding inh | PI5P4Ka inh
CN1C[C@H](C(=O)N[C@]2(C)O[C@@]3(O)C4CCCN4C(=O)[C@H](Cc4ccccc4)N3C2=O)C[C@@H]2c3cccc4[nH]cc(c34)C[C@H]21 (stereo partly specified) | - | - | 0[12.7 µM] | - | - | -
COC(=O)CCCCC1SCC(NC(=O)c2ccccc2)C1Cl (stereo unspecified) | 79µM | 0 | 0 | 0 | 0 | 0
S=c1[nH]nc(-c2cccs2)n1C1CCCCC1 | 0 | 6.3µM | - | 0 | 0 | 0
C[N+]1([O-])[C@H]2CC[C@H]1CC(OC(=O)[C@@H](CO)c1ccccc1)C2 (stereo partly specified) | - | - | 0 | - | - | -
O=C1NC(=O)C(=Cc2ccsc2)C(=O)N1 | 0 | 0 | 0 | 0 | 0 | ?
Fc1ccc(C(OCCN2CCN(CCCc3ccccc3)CC2)c2ccc(F)cc2)cc1 | - | 50.1µM | ? | - | 0 | -
C[C@]12CC[C@H]3C(=CCc4cc(O)ccc43)[C@@H]1CCC2=O | 0 | 0 | 0 | 0 | 0 | 0
CC(=O)OC1CC2C(C)(C)C(=O)C=C[C@]2(C)C2CC[C@]3(C)C(=CC(=O)OC3c3ccoc3)[C@]12C (stereo partly specified) | - | - | 0[2.33 µM] | - | - | -
O=C(CCN1CCN(c2ccccc2)CC1)c1ccc(Br)cc1 | ? | 0 | 20µM | - | 0 | 0
CCOc1ccccc1CNCCc1ccc2c(c1)OCO2 | 0 | 0 | 0 | 0 | 0 | 0
NCCCC[C@H](N[C@@H](CCc1ccccc1)C(=O)O)C(=O)N1CCC[C@H]1C(=O)O | 0 | 0 | 10µM! | 0 | 0 | 0
COc1cc(CNCCc2c[nH]c3ccccc23)cc(OC)c1OC | - | - | - | - | - | 0
O=C1C(=O)N(c2nccs2)C(c2ccccc2)/C1=C(\O)c1ccc2c(c1)OCCO2 (stereo unspecified) | ? | - | 0[0.0925 µM] | - | - | -
CC/C(=N\NC(N)=O)c1c(O)[nH]c(=O)[nH]c1=O | 0 | 0 | ? | - | 0 | 0
CS(=O)(=O)NNP(=O)(NNS(C)(=O)=O)NC(=O)c1ccc(Br)cc1 | 0 | 0 | 45µM | 0 | 0 | 0
Oc1cccc2nc3ccccc3nc12 | ? | ? | 28µM | 0 | 0 | 0
OC(O)C(Cl)(Cl)Cl | - | - | 0 | - | - | -
CC/C(=N\Nc1cccc2ccccc12)c1c(O)[nH]c(=O)[nH]c1=O | ? | 79µM | 1.6µM | 0 | 0 | ?
CCc1nnc(NC(=O)CSc2ccc(-c3ccco3)nn2)s1 | 50µM | 0 | 22µM | - | 0 | 0
Cc1cc2c(C(C)C)c(O)c(O)c(C=O)c2c(O)c1-c1c(C)cc2c(C(C)C)c(O)c(O)c(C=O)c2c1O | 15.8µM | - | 9.47µM | ? | - | -
Cc1ccc(-n2c(/C=C\c3ccc(F)c(F)c3)nc3ccccc3c2=O)c(C)c1 | 0 | 0 | 0 | - | 0 | -
Brc1nc(-c2ccccc2)nc(-c2ccccc2)c1Br | - | 0 | - | - | 0 | 0
CCOc1ccccc1NC(=O)c1cccn(Cc2ccccc2C)c1=O | 0 | 0 | 0 | - | 0 | -
CCc1ccc(OCC(=O)N2CCN(CCc3ccccn3)CC2)cc1 | 0 | 0 | 0 | - | 0 | -

Assay outcomes from PubChem BioAssay.
